Compound activity: PubChem, National Center for Advancing Translational Sciences (NCATS)
The entries come from a sample that favours hits as a whole.
Vaccinia mCherry – vaccinia inhibition (mCherry reporter). Vaccinia virus mCherry reporter infection, fluorescence. 310,000 compounds, 0.63% hits. Potency, µM (series often up to 36.5 µM), actives largely listed as inhibitors; calls by dose curve; tested in A549 cells; also: nearly all actives have a fitted effect of over 35% in size
VACV Venus inh – inhibitors of vaccinia virus (Venus reporter); Vaccinia virus Venus reporter expression, fluorescence; Potency, µM (top dose mostly 36.5 µM), usual class: inhibitors; 330,000 compounds, 0.46% hits; AID 720580; calls by dose curve; tested in A549 cells; also: nearly all actives have a fitted effect of over 30% in size
Marburg entry inh – inhibitors of Marburg virus binding or cell entry. Marburg virus pseudotyped entry inhibition, cell reporter. Potency, µM (doses to about 37.8 µM), most hits filed as inhibitors. 300,000 compounds, 1.8% hits. AID 540276; calls by dose curve; tested in HEK293 cells
Lassa entry inh – blocks Lassa virus binding to or entry into cells; Lassa virus pseudotype entry inhibition, cell reporter; Potency, µM (series often up to 37.9 µM), actives largely listed as inhibitors; 300,000 compounds, 1.2% hits; AID 540256; calls by dose curve; tested in HEK293 cells; also: nearly all actives have a fitted effect of over 50% in size
Cycloheximide cs – counter-screen for Shiga toxin inhibitors: cycloheximide protein synthesis inhibition; cell reporter, cycloheximide protein synthesis inhibition counterscreen; max response, %; 300,000 compounds, 12% hits; AID 2314; in the data active = max response mostly above about 13%, no sharp cut-off; inactive = mostly below about 14%; also: read at 38.3 µM for the half of the compounds with a filed dose
Shiga toxin inh – Shiga toxin inhibition. Vero cells, Shiga toxin protein synthesis inhibition reporter. inhibition, % at 38.7 µM. 290,000 compounds, 9.2% hits; in the data active = inhibition mostly above about 28%, no sharp cut-off; inactive = mostly below about 43%
Numbers stand for hits; i = inactive; ? = inconclusive; nt = no result shown; ! = not active in a repeat; [ ] = remark or other dose.

SMILES	Vaccinia mCherry	VACV Venus inh	Marburg entry inh	Lassa entry inh	Cycloheximide cs	Shiga toxin inh
Cc1ccc(Nc2ccc(C(=O)NCCc3ccccc3)cn2)cc1	i	i	i	i	12	i
Cc1ccc(OCc2nnc(N)s2)cc1	i	i	?	?	28	27
COc1ccc(/C=C/C(=O)C(C)(C)C)cc1OC	i	i	nt	nt	15.6	i
Brc1c(CSc2nnc(-c3ccco3)o2)nc2ccccn12	?	i	i	?	22.3	i
COc1ccc(C)cc1NC(=O)CNc1ccccc1CN(C)C1CCCCC1	i	i	4.5µM	i	i	i
Cc1cc(C)cc(NC(=O)CN2C(=O)c3ccccc3Sc3ncccc32)c1	i	i	nt	i	nt	nt
CP(=O)(Nc1ccc(Cl)cc1)c1nc2c(s1)CCCC2 (configuration not stated)	i[7.34 µM]	i[7.34 µM]	nt	nt	i	i
Cc1cccc(-c2noc(CCC(=O)NCc3ccccc3)n2)c1	nt	nt	i	?	i	i
CCOC(=O)Cn1c(=O)n(C2CCCCC2)c2nc(-c3ccc(Cl)cc3)nc(C(N)=O)c21	i	i	nt	i	nt	nt
O=C(NC1=NCCS1)c1ccccc1F	i	i	i	?	nt	nt
CC(Oc1ccc(Cl)cc1Cl)c1nc(-c2ccc(NC(=O)c3ccncc3)cc2)no1 (configuration not stated)	nt	nt	?	?	i	i
c1ccc2c(c1)nnn1c3ccccc3nc21	nt	nt	i	nt	34.4	79.7
Cc1csc(NC(=O)c2ccncc2)n1	i	i	nt	nt	i	i
O=C(Nc1ccccc1)OCc1ccccn1	nt	nt	i	i	26	57
Cc1cccc(OCC(=O)O/N=C(\N)c2ccc(Cl)cc2)c1	i	i	i	i	i	i
CCOc1ccccc1NC(=O)Cn1c(=O)n(Cc2nc(C)no2)c(=O)c2ccccc21	i	i	nt	i	nt	nt
O=C(Nc1nnc(SCc2ccccc2)s1)C1=COCCO1	i	i	?	i	nt	nt
Nc1nc(-c2cccs2)cs1	?	?	i	i	34	i
O=C(Nc1nnc(C2CC2)s1)c1cccs1	nt	nt	nt	nt	51	100
CCOc1ccc(CCNC(=O)c2cn(C)c3ccc(S(=O)(=O)N4CCCCCC4)cc3c2=O)cc1OCC	i	i	?	i	nt	nt
O=C(N/N=C/c1cccnc1)C(=O)N1CCCCCC1	i	i	i	i	i	i
COC(=O)C1=C2C=CCCN2C(=O)NC1c1ccccc1 (configuration not stated)	nt	nt	i	nt	nt	nt
Cc1ccc(C2N(c3ccc(Cl)cc3)C(=O)N3CCCN23)cc1 (configuration not stated)	i	i	?	i	i	i
CC1=NN(c2ccccc2)C(=O)C1N=Nc1ccc(C)cc1 (configuration not stated)	nt	nt	nt	nt	i	i
Cc1csc(=O)n1CCC(=O)OC(C)C(=O)NCc1ccccc1 (configuration not stated)	i	i	i	i	nt	nt
SMILES	Vaccinia mCherry	VACV Venus inh	Marburg entry inh	Lassa entry inh	Cycloheximide cs	Shiga toxin inh
NS(=O)(=O)c1ccc(NC(=O)/C=C/c2ccc3c(c2)OCO3)cc1	i	i	?	?	i	i
Cc1cccc(N(C(=O)CCC(=O)Nc2nccs2)C(C(=O)NC(C)(C)C)c2ccc(O)cc2)c1 (configuration not stated)	i	i	2.8µM	?	i	i
CCn1c(SCC(=O)c2cccs2)nnc1-c1ccco1	i	i	i	?	39	87
Cn1c(=N)n(CC(=O)c2ccc(Br)cc2)c2ccccc21	i	i	?	10µM	nt	nt
COc1ccc(C(=O)Nc2ccccc2C(=O)Nc2ccccc2C(=O)O)cc1	?	i	?	?	29	nt
O=C(/C=C\Nc1ccc2c(c1)OCO2)c1ccc(Cl)s1	i	i	?	?	57	71
COc1ccc(CNC(=O)c2cc3c(=O)n(Cc4cccs4)ccc3nc2C)cc1	i	i	nt	i	nt	nt
Cc1cc(C)n(CC(=O)N/N=C/c2ccc([N+](=O)[O-])s2)n1	?	?	?	?	i	i
COc1ccc(C2CC(c3ccccc3)Oc3c(C)ccc(C)c32)cc1 (configuration not stated)	nt	nt	nt	nt	i	i
N#CC1=C2SCC(O)(c3ccccc3)N2C(=O)CC1c1cccs1 (configuration not stated)	nt	nt	0.033µM!	?	i	i
C=CCc1ccc(OCCCCN2CCC(C)CC2)c(OC)c1	i	i	15µM	?	i	i
COc1ccc(CC(=O)NC2CC(=O)N(c3cccc(F)c3)C2)cc1OC (configuration not stated)	i	i	nt	?	nt	nt
Cc1ccc(C(=O)O/N=C(\N)Cc2ccc([N+](=O)[O-])cc2)c(Cl)c1	nt	nt	nt	nt	9.8	i
